Out of some 340,000 compounds screened, about 8,500 (2.5%) were called active. This is one part of a sample in which actives are shown more often than they occur. A number with no mark means an inactive call.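 Rule for the calls: active = melting temperature shift of at least 10% of the positive control shift, at one fixed dose; inactive = the rest.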
What follows are molecules tested on Glutamate receptor ionotropic, NMDA 3A (GRIN3A) ligand-binding domain (assay: binders of NR3A ligand-binding domain, primary screen, biophysical, differential scanning fluorimetry, uHTS (AID 1259313)). Conditions: NR3A LBD differential scanning fluorimetry, at 25 µM, hits give high values, 0% = protein alone, 100% = glycine-bound protein.

Row | Compound | Tm shift relative to glycine control
1 | CCc1ccccc1NC(=O)c1cc(-c2ccc3c(c2)OCO3)on1 | 0.47%
2 | O=C(N/N=C/c1ccccc1O)C1CCCC1 | -0.52%
3 | Cc1csc(NC(=O)C2CCN(S(=O)(=O)c3ccccc3)CC2)n1 | 2.42%
4 | CSc1cc(C)[nH]c(=O)n1 | 1.65%
5 | Cc1ccc(NC(=O)Cn2cnc3c(OCc4ccccc4)ncnc32)cc1C | -1.41%
6 | CCOC(=O)c1c(-c2cccc(C)c2)csc1NC(=O)c1c(-c2ccccc2)noc1C | -0.48%
7 | c1cnc(N2CCN(c3ccc4ccccc4n3)CC2)nc1 | -1.6%
8 | COc1ccc(Br)cc1/C=N/Nc1ccc(S(=O)(=O)Nc2ccccc2C(=O)O)cc1[N+](=O)[O-] | 503% (active)
9 | CCOC(=O)c1nnn(CC(=O)Nc2cccc(F)c2)c1C(=O)OCC | -0.09%
10 | CN(CC#CCC(c1ccccc1)c1ccccc1)C(C)(C)C | -1.63%
11 | O=C(NCc1ccccc1)C(c1ccccc1)N(C(=O)c1csnn1)c1ccc(F)cc1 (stereo not given) | -0.6%
12 | COc1ccc(Cc2nnc(N/N=C/c3ccccc3O)[nH]c2=O)cc1OC | -2.87%
13 | CCS(=O)(=O)Nc1cccc(-c2cc(-c3ccccc3)c3cc(C)ccc3n2)c1 | 10.6% (active)
14 | Cc1cc(Cl)c(S(=O)(=O)NCCC(=O)O)cc1OCC(N)=O | -2.09%
15 | COC(=O)Cn1cnc2scc(-c3ccc(C)c(C)c3)c2c1=O | 0%
16 | CC(=O)Nc1ccc(-c2csc(NC(=O)Nc3ccccc3)n2)cc1 | 26.9% (active)
17 | CCC[C@@H]1C[C@@]1(CCC)[C@@H](NC(=O)c1ccccc1)c1ccc(C(=O)OC)cc1 | -0.95%
18 | CCOC(=O)c1c(C)[nH]c(C2=NNC(=NC(C)COC)SC2)c1C (stereo not given) | -1.92%
19 | COc1cc2ccccc2cc1C(=O)Nc1ccc(NC(=O)c2cccs2)cc1 | 28.6% (active)
20 | COc1ccc(C(=O)C2CCCN(Cc3cccn3-c3ccccn3)C2)c(C)c1 (stereo not given) | 0%
21 | CCCCCc1nnc(NC(=O)c2ccc(=O)n(C)n2)s1 | -0.62%
22 | CC(=O)NC(=S)Nc1ccc(NC(=O)c2cccnc2)cc1 | 2.02%
23 | COc1ccc(Nc2ncnc3sc(C)cc23)cc1 | -17.1%
24 | COc1ccc(S(=O)(=O)N/N=C\c2ccc(OC)c(COc3ccc(C)cc3[N+](=O)[O-])c2)cc1 | 7.36%

Row | Compound | Tm shift relative to glycine control
25 | CCC1(c2ccccc2)NC(=O)N(CC(=O)Nc2ccccc2C(=O)NC2CCCC2)C1=O (stereo not given) | 0.96%
26 | Cc1cccc(NC(=S)NCc2ccc3[nH]c4c(c3c2)CCCC4)c1 | 16.4% (active)
27 | CCC1(C(=O)c2ccccc2)C(c2cccc([N+](=O)[O-])c2)C1(C(=O)OC)C(=O)OC (stereo not given) | -4.39%
28 | O=C(CCC(=O)NNc1nc2ccccc2c2nc(-c3ccccc3)nn12)NCCCN1CCCC1=O | 0.34%
29 | COc1ccc(NCc2nnc(SCc3ccccc3)n2-c2ccc(OC)cc2)cc1 | -0.87%
30 | COc1ccc(C(=O)NNS(=O)(=O)c2ccc(C)cc2)cc1 | 9.89%
31 | COc1ccc2[nH]c3c(c2c1)CCN1C(=O)C(CC(=O)NCCCN(C)C)C[C@H](C(=O)N2CCOCC2)[C@@]31CCC1CCCC1 (stereo not given in full) | 0.34%
32 | COc1cc(OC)c(S(=O)(=O)Nc2ccccc2C(=O)O)cc1S(=O)(=O)Nc1ccccc1C(=O)O | 5.12%
33 | Cc1nn(-c2ccccc2)c(C)c1/C=C/C(=O)OC(C)C(N)=O (stereo not given) | -7.09%
34 | C=C(C)C1CC=C(C)/C(=N/NC(=O)CCCNc2cccc(C)c2)C1 (stereo not given) | -0.09%
35 | Cc1ccccc1-n1nnc2c(=O)oc3ccccc3c21 | 1.45%
36 | O=C(CN1C(=O)CCS(=O)(=O)c2ccccc21)NCc1ccc(F)cc1 | -2.05%
37 | Cc1cc(C(=O)COc2ccc(Br)cc2F)c(C)n1C1CC1 | 1.06%
38 | Cc1cc(Cl)c(S(=O)(=O)N(C)C)cc1OCC(N)=O | 10.2% (active)
39 | Cn1nnnc1SCC(=O)N1CCN(C(c2ccccc2)c2ccccc2)CC1 | 11% (active)
40 | O=C(NC(=S)Nc1cccc(-c2ccc(CO)o2)c1)c1cccs1 | -18.4%
41 | COc1ccc(C2OCC3(CO2)SC(=O)NC3=O)cc1OC (stereo not given) | -1.38%
42 | C=C(C)COc1ccc(-c2nc(N)ncc2-c2ccccc2OC)c(O)c1 | -3.37%
43 | Cc1ccc(C(=O)Cn2cc([N+](=O)[O-])nc2C)cc1 | 2.36%
44 | Cc1ccc(NC(=O)CCN2C(=O)c3ccccc3C2=O)cc1C | -0.19%
45 | COc1cc(C(C)=O)ccc1OC(=O)CN1C(=O)c2ccccc2C1=O | -1.44%
46 | Cc1cccc(NC(=O)CCN2CC(C)CC(C)C2)c1 (stereo not given) | -0.71%
47 | CC(C)(C)NC(=O)CN(Cc1cccs1)C(=O)CNS(=O)(=O)c1ccccc1 | -2.34%
48 | CC(C)(C)OC(=O)N1CCC(C(=O)NNC(=O)c2ccc(Cl)cc2Cl)CC1 | -2.13%

Row | Compound | Tm shift relative to glycine control
49 | O=c1c2cc(Br)ccc2nc(-c2cccc(Cl)c2)n1O | -8.87%
50 | CCn1nc(C)c(/C=N/NC(=O)Cc2ccc(Cl)cc2)c1C | 1.94%
51 | Cc1nc(N)nc(SCc2ccc([N+](=O)[O-])cc2)c1N | 1.88%
52 | CCC(=O)Nc1ccc2nn(-c3ccc(F)cc3)nc2c1 | -10.1%
53 | COc1ccc(CC(=O)Nc2c(C(N)=O)oc3ccccc23)cc1 | 16.1% (active)
54 | O=C1COc2ccc(C(=O)COC(=O)c3ccccc3Cl)cc2N1 | 0%
55 | NS(=O)(=O)c1ccc(NS(=O)(=O)/C=C/c2ccccc2)cc1 | -15.1%
56 | O=C1CC(Cc2ccccc2)C(=O)N1c1ccc(Cl)cn1 (stereo not given) | 1.69%
57 | Cc1nc(/N=C(\N)NC(=O)NC2CCCCC2)nc2ccccc12 | -0.41%
58 | O=c1oc2ccccc2cc1-c1csc(Nc2ccc(O)cc2)n1 | 12.2% (active)
59 | Cn1ccc(=NC=C(C#N)C#N)c2ccccc21 | -0.6%
60 | Cc1ccc(C)c(NC(=O)COC(=O)c2nn(C)c(=O)c3ccccc23)c1 | 0.34%
61 | CC1C(=O)Nc2ccc(S(=O)(=O)N3CCN(c4ccccc4F)CC3)cc2NC1=O (stereo not given) | 0.26%
62 | Cc1cc2c(cc1C)NC1(C[C@H]3CCC(=O)N4CC[C@@H](C1)[C@@H]34)C(=NC(C)(C)CC(C)(C)C)N2 (stereo not given in full) | -6.03%
63 | O=C(O)c1ccccc1N=N/C(=N/Nc1cc(S(=O)(=O)O)ccc1O)c1ccccc1 | 25.2% (active)
64 | Cc1cc(=O)oc2cc(OCC(=O)Nc3nnc(C4CC4)s3)ccc12 | -0.86%
65 | CC(=O)c1cc(-c2ccccc2)n(CC(=O)NC2CCCCC2)c1C | 0.92%
66 | CC1=NN(C(C)C)C(=O)C1 | -0.17%
67 | COC(=O)c1c(-c2ccsc2)oc2ccc(-c3cc(OC)c(OC)c(OC)c3)cc12 | 14.2% (active)
68 | C/C(=N\NC(=O)c1ccc(NS(=O)(=O)c2cccs2)cc1)c1ccc2ccccc2c1 | 5.52%
69 | COC(=O)c1ccccc1SC1CC(=O)N(c2cccc(C)c2)C1=O (stereo not given) | -2.37%
70 | O=C(COC(=O)c1ccc(O)cc1O)NC(=O)c1ccccc1 | -11.9%
71 | Cc1c(S(=O)(=O)NCc2ccccc2)c(=O)n(C)c(=O)n1C | -0.41%
72 | Cc1ccc(O)c(NC(=S)NC(=O)COc2ccc(Br)cc2)c1 | 16.9% (active)

Row | Compound | Tm shift relative to glycine control
73 | O=C(Cc1cccs1)N/N=C/c1ccc(OCc2ccccc2)cc1 | 2.17%
74 | Cc1cccc(N2CCN(C(=O)CN(C)S(=O)(=O)c3ccc4c(c3)CCC(=O)N4)CC2)c1C | 0.4%
75 | COc1ccc(N2C(=O)C(CC(=O)Nc3ccccc3)N(Cc3ccc(OC)c(OC)c3)C2=O)cc1 (stereo not given) | -3.64%
76 | Cn1c(=O)[nH]c(=O)c2c1nc(CN1CCN(c3ccccc3F)CC1)n2CCc1ccccc1 | -1.61%
77 | O=C(Nc1ccc2ccccc2c1)Nc1ccc2snnc2c1 | 157% (active)
78 | Cc1ccc(OC(=O)CCC(=O)Nc2ccc(Br)cc2)cc1 | 0.17%
79 | COc1ccc2nc(Nc3nc(-c4cc5ccccc5oc4=O)cs3)sc2c1 | 24.7% (active)
80 | CC12CCC(C(=O)N3CCN(c4ncccn4)CC3)(c3nc4ccccc4nc31)C2(C)C (stereo not given) | -1.28%
81 | CCOc1ccc(-c2cc(C(=O)N/N=C/c3ccc(O)cc3)c3ccccc3n2)cc1 | 3.69%
82 | COc1cccc(OC)c1C(=O)OCC(=O)/C(C#N)=C(\C)N | -2%
83 | C[C@H](O)[C@@H]1C(=O)N2CCc3ccc(N4CCOCC4)cc3[C@@H]2C[C@@H]1N(C)C(=O)C(C)(C)C | -1.15%
84 | CC1CCN(C2=NC(=O)/C(=C/c3ccc(O)cc3)S2)CC1 | -0.54%
85 | Cc1cccc(N=Nc2c(O)[nH]c3ccc(F)cc23)c1 | 10.2% (active)
86 | Cn1cc(Cl)c(C(=O)NNC(=S)Nc2cccc(Cl)c2)n1 | -11.3%
87 | Oc1ccccc1-c1cc(-c2ccc(Cl)cc2)n[nH]1 | 31% (active)
88 | O=C(Nc1ccccc1C(=O)Nc1ccncc1)c1ccc([N+](=O)[O-])cc1 | -13.8%
89 | Cc1cc2nc(-c3ccc(NC(=O)c4cccnc4)cc3)oc2cc1C | 24.6% (active)
90 | CC(=O)Nc1ccc(NC(=O)COc2ccc(S(=O)(=O)NC(C)c3ccccc3)cc2)cc1 (stereo not given) | 0.44%
91 | CC(=NNC(=S)N1CCCCCC1)c1ccccn1 | 1.26%
92 | O=C(Nc1cccc(S(=O)(=O)N2CCCC2)c1)c1cncc(Br)c1 | -1.22%
93 | COC(=O)Nc1ncc(CN2CCCCC2)s1 | 0.99%
94 | O=C(NNC(=O)c1cccc(S(=O)(=O)Nc2ccc(Cl)cc2)c1)c1ccc(=O)[nH]c1 | 0.33%
95 | O=c1c2ccccc2nc2n1C(CSCc1cccc(C(F)(F)F)c1)CS2 (stereo not given) | 16.1% (active)

— PubChem BioAssay AID1259313 (Sanford-Burnham Center for Chemical Genomics, 2017)
